This passage reports activity remaining results from PubChem BioAssay.

Unmarked numbers belong to inactive results. No rule for the calls is given here.

The assay has as its system Aerobactin synthetase IucA (Klebsiella pneumoniae hvKP1). In words: IucA enzyme inhibition, primary screen, biochemical, Spectrum library (AID 1346200).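 Also: 100% = wells without compound and 0% = wells lacking enzyme.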 The following applies: malachite green pyrophosphate, A620, at 8 µM, hits give low values.
Regarding `CC(CCC(=O)O)[C@H]1CCC2C3CC[C@@H]4C[C@H](O)CC[C@]4(C)C3CC[C@@]21C` (stereo partly specified), the activity remaining is 91.8%.
For `O=C1C(CCS(=O)c2ccccc2)C(=O)N(c2ccccc2)N1c1ccccc1` (stereo unspecified) the value was 116%; for `Clc1ccc(C(Cn2ccnc2)OCc2ccsc2Cl)c(Cl)c1` (stereo unspecified), 109%.
In the case of `Nc1ccc(S(=O)(=O)NC(=O)c2ccccc2)cc1` it was 109%.
As for `Cc1cc(C2CCCCC2)n(O)c(=O)c1`, the activity remaining is 95.7%.
On to `CCOC(=O)CCC(=O)O[C@H]1[C@H](O[C@@H]2[C@@H](C)[C@H](O[C@H]3C[C@@](C)(OC)[C@@H](O)[C@H](C)O3)[C@@H](C)C(=O)O[C@H](CC)[C@@](C)(O)[C@H](O)[C@@H](C)C(=O)[C@H](C)C[C@@]2(C)O)O[C@H](C)C[C@@H]1N(C)C`, for which the activity remaining is 113%.
As for `O=C(O[C@@H]1Cc2c(O)cc(O)cc2O[C@@H]1c1cc(O)c(O)c(O)c1-c1c([C@H]2Oc3cc(O)cc(O)c3C[C@H]2O)cc(O)c(O)c1O)c1cc(O)c(O)c(O)c1`, the activity remaining was 119%.
In the case of `COc1ccc2c3c1O[C@H]1C[C@@H](O)C=C[C@@]31CCN(C)C2`, the activity remaining is 103%.
With `CN1CCC(=C2c3ccccc3CC(=O)c3sccc32)CC1`, the activity remaining was 100%.
In the case of `Cn1c(=O)c2c(ncn2C)n(C)c1=O` it was 119%; in that of `CC(C)(O)CC[C@@H](O)[C@](C)(O)C1CC[C@@]2(O)C3=CC(=O)C4C[C@@H](O)[C@@H](O)C[C@]4(C)C3CC[C@]12C` (stereo partly specified), 102%; in that of `CCCc1cc(C(N)=S)ccn1`, 110%.
For `Oc1ccc2c(c1)OCC1c3cc4c(cc3OC21)OCO4` (stereo unspecified) the value was 87.4%; for `CC(C)COCC(CN(Cc1ccccc1)c1ccccc1)N1CCCC1` (stereo unspecified), 126%.
With `COc1cc2nc(N3CCN(C(=O)c4ccco4)CC3)nc(N)c2cc1OC`, the activity remaining is 127%.
On to `C=C[C@H]1CN2CC[C@H]1C[C@@H]2[C@@H](O)c1ccnc2ccc(OC)cc12`, for which the activity remaining was 98.9%.
In the case of `COC(=O)[C@@H]1OC(=O)[C@H]2O[C@@]23[C@@]1(C)CCC1[C@@]2(C)CCC(=O)C(C)(C)C2C[C@@H](OC(C)=O)[C@]13C` (stereo partly specified) it was 109%; in that of `C[C@H]1CC2C([C@@H](O)C[C@@]3(C)C2CC[C@]3(O)C(=O)CO)[C@@]2(C)C=CC(=O)C=C12` (stereo partly specified), 115%; in that of `O=C(CCCCCCCCCCCCC1CCCC1)Nc1ccc(S(=O)(=O)c2ccc(NC(=O)CCCCCCCCCCCCC3CCCC3)cc2)cc1`, 94.8%.
In the case of `CC[C@]12CCCN3CCc4c(n(c5ccccc45)C(=O)C1)[C@@H]32` it was 101%; in that of `O=c1c(-c2ccc(O)cc2)coc2c(C3O[C@H](CO)[C@@H](O)[C@H](O)[C@H]3O)c(O)ccc12` (stereo partly specified), 105%.
In the case of `CSc1ccc2c(c1)N(CCC1CCCCN1C)c1ccccc1S2` (stereo unspecified) it was 116%; in that of `CC1CCC2(OC1)OC1CC3C4CCC5C[C@@H](O)CCC5(C)C4=CCC3(C)C1[C@@H]2C` (stereo partly specified), 95.7%; in that of `CCN1CCN(C(=O)NC(C(=O)N[C@@H]2C(=O)N3[C@@H]2SC(C)(C)[C@@H]3C(=O)O)c2ccccc2)C(=O)C1=O` (stereo partly specified), 104%.
Consider `COc1cc(NS(=O)(=O)c2ccc(N)cc2)nc(OC)n1`, for which the activity remaining was 90.2%.
For `CN1CCc2c(c3ccccc3n2Cc2ccccc2)C1` the value was 116%; for `CN1C(CC(=O)c2ccccc2)CCCC1CC(O)c1ccccc1` (stereo unspecified), 108%; for `Cc1cc(=O)oc2cc(O)c(O)cc12`, 118%.
For `CC(=O)O[C@H]1C[C@@H](OC(C)=O)C(C)(C)C2C[C@@H](OC(C)=O)[C@]3(C)C(CC[C@@]4(C)[C@H](c5ccoc5)OC(=O)[C@H]5O[C@]543)[C@]21C` (stereo partly specified) the value was 103%; for `O=C(/C=C/c1ccc(O)c(O)c1)OCCc1ccccc1`, 78.8%; for `CC(=O)[C@@]1(O)CCC2C3CCC4=CC(=O)CC[C@]4(C)C3CC[C@@]21C` (stereo partly specified), 72.4%.
With `CCCc1nc2c(C)cc(-c3nc4ccccc4n3C)cc2n1Cc1ccc(-c2ccccc2C(=O)O)cc1`, the activity remaining was 123%.
In the case of `Nc1ccc(S(=O)(=O)Nc2ccccn2)cc1`, the activity remaining was 97.8%.
In the case of `O=C(O)CCCN1C(=O)c2cccc3cccc(c23)C1=O` it was 110%.
Consider `O=C(O)COCCN1CCN(C(c2ccccc2)c2ccc(Cl)cc2)CC1` (stereo unspecified), for which the activity remaining was 116%.
On to `CC1(O)CC2C(CC1O)C2(C)C` (stereo unspecified), for which the activity remaining is 125%.
